Results reported in PubChem BioAssay (EPA / NIEHS).
Results filed as inconclusive are left out. Calls of active or inactive are those of the source. The calls were made as follows, unless noted: active = hit-call score of the fitted dose curve at least 0.9, where 1 is the maximum; inactive = score below 0.9.

Columns and labels:
[1] = ATG_NFI_CIS: Attagene CIS-FACTORIAL HepG2 Assay for human Nuclear Factor I (NFI) (AID 2282989); settings: HepG2 cis-regulatory reporter, NFI response element transcription; actives raise or lower the signal
Outline: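 Read-out: reporter mRNA via RT-PCR plus capillary electrophoresis with fluorescence detection. Transiently transfected HepG2 (endogenous TF activity on cis promoters), 24 h compound exposure; gain or loss of signal fitted against DMSO.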

[2] = target: Myc proto-oncogene protein (Homo sapiens) (UniProt P01106); assay: ATG_Myc_CIS: Attagene CIS-FACTORIAL HepG2 Assay for human Myelocytomatosis (Myc) Proto-Oncogene Transcription Factor (AID 2282990); settings: HepG2, Attagene cis-reporter transcription factor activity; actives raise or lower the signal
Outline: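 Transiently transfected HepG2 cells bearing cis-promoter reporter units for endogenous transcription factors; 24 h exposure. Reporter mRNA measured by RT-PCR, 6-FAM primer extension, HpaI cut and capillary electrophoresis; bidirectional fit relative to DMSO.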

[3] = ATG_NF_kB_CIS: Attagene CIS-FACTORIAL HepG2 Assay for human Nuclear Factor Kappa B (NF-kB) (AID 2282991); settings: HepG2 Attagene cis-factorial NF-kB reporter mRNA; actives raise or lower the signal
Outline: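 Transient MRTU transfection of human HepG2 liver cells → 24 h chemical exposure → total RNA, oligo(dT) RT → PCR, 6-FAM primer extension, HpaI digest 2 h 37 C → CE fragment analysis. Bidirectional fitting, DMSO negative control.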

[4] = ATG_NRF2_ARE_CIS: Attagene CIS-FACTORIAL HepG2 Assay for human Nuclear Factor Erythroid 2 Related Factor 2 (NFR2) response to Antioxidant Response Elements (ARE) (AID 2282992); settings: HepG2 Attagene ARE/NRF2 reporter, transcription factor activity; actives raise or lower the signal
Outline: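 Endogenous transcription factor activity read out as reporter transcript levels (RT-PCR plus capillary electrophoresis, fluorescence) in transiently transfected HepG2 cells. Measured at 24 h after dosing; gain or loss of signal fitted versus DMSO.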

[5] = ATG_Oct_MLP_CIS: Attagene CIS-FACTORIAL HepG2 Assay for human Octamer-Binding Transcription Factor (Oct) (AID 2282993); settings: HepG2 Attagene cis-factorial Oct reporter, mRNA; actives raise or lower the signal
Outline: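 Read-out: reporter mRNA via RT-PCR plus capillary electrophoresis of 6-FAM-labelled fragments. Transiently transfected HepG2, 24 h exposure, endogenous TF activity on cis elements. Gain or loss of signal fitted relative to DMSO.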

[6] = target: Cellular tumor antigen p53 (Homo sapiens) (UniProt P04637); assay: ATG_p53_CIS: Attagene CIS-FACTORIAL HepG2 Assay for human p53 Transcription Factor (AID 2282994); settings: HepG2 p53 cis-element reporter, Attagene mRNA; actives raise or lower the signal
Outline: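 Endogenous p53 activity read in transiently transfected HepG2 from a cis-element-driven reporter transcript after 24 h exposure. RNA reverse-transcribed, PCR-amplified, fluorescently labelled and sized by capillary electrophoresis; gain or loss fitted against DMSO baseline.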

[7] = BSK_3C_TissueFactor: BioMAP Diversity Plus: 3C Assay for Tissue Factor Biomarker Activity (AID 2282997); settings: BioMAP 3C HUVEC, tissue factor biomarker readout; actives raise or lower the signal
Outline: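 Tissue factor on primary human umbilical vein endothelium was read by ELISA 24 h after dosing, gain or loss relative to DMSO. Cytotoxicity ran alongside via SRB (0.1%, TCA-fixed, 560 nm).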

[8] = BSK_3C_uPAR: BioMAP Diversity Plus: 3C Assay for Urokinase-type plasminogen activator receptor (uPAR) Biomarker Activity (AID 2282998); settings: BioMAP 3C HUVEC, uPAR biomarker ELISA; actives raise or lower the signal
Outline: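 HUVEC primary cells; 24 h post-dose; uPAR by ELISA; gain or loss of signal fitted bidirectionally vs DMSO baseline.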

[9] = BSK_3C_VCAM1: BioMAP Diversity Plus: 3C Assay for Vascular cell adhesion molecule 1 (VCAM1) Biomarker Activity (AID 2282999); settings: BioMAP 3C HUVEC, VCAM1 ELISA, cytokine-stimulated; actives raise or lower the signal
Outline: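 HUVEC primary cells, 24 h compound exposure; VCAM-1 by ELISA; gain/loss of signal fitted bidirectionally vs DMSO baseline.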

[10] = BSK_4H_Eotaxin3: BioMAP Diversity Plus: 4H Assay for Eotaxin 3 Biomarker Activity (AID 2283000); settings: primary human endothelial cells (HUVEC); actives raise or lower the signal
Outline: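 Human umbilical vein endothelial cells (BSK_4H system) dosed with test chemical; Eotaxin-3 (CCL26) measured by ELISA 24 h after dosing. Bidirectional curve fitting relative to DMSO negative control as baseline.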

[11] = target: human Peroxisome Proliferator-activated Receptor delta (PPARd), PPARD (gene 5467) (UniProt Q03181); assay: ATG_PPARd_TRANS: Attagene TRANS-FACTORIAL HepG2 Assay for human Peroxisome Proliferator-activated Receptor delta (PPARd) (AID 2283002; active = hit-call score of the fitted dose curve at least 0.9, where 1 is the maximum)
Outline: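 HepG2 cells transiently transfected with GAL4-UAS multiplexed reporter units driven by exogenous chimeric NR-GAL4 proteins; 24 h compound exposure. Reporter mRNA measured by RT-PCR, 6-FAM primer extension, HpaI digestion and capillary electrophoresis; gain of signal fitted relative to DMSO.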

[12] = read-out: Intercellular Adhesion Molecule 1 (ICAM1), ICAM1 (gene 3383); assay: BSK_3C_ICAM1: BioMAP Diversity Plus: 3C Assay for Intercellular Adhesion Molecule 1 (ICAM1) Biomarker Activity (AID 2283003); settings: primary human endothelial cells (HUVEC); actives raise or lower the signal
Outline: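 ELISA readout of ICAM1 in human umbilical vein endothelial cells in the 3C system, taken 24 h post-dose. Gain or loss of signal versus DMSO was fitted in both directions, with SRB total-protein staining run in parallel.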

[13] = BSK_3C_Proliferation: Cell Proliferation Assessment in the BioMAP Diversity Plus: 3C Assay (AID 2283006); settings: primary human endothelial cells (HUVEC);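 as to AC50: potency may reflect either rise or fall in cell number versus DMSO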
Outline: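 Proliferation as total protein: sulforhodamine B (0.1%) stain of TCA-fixed subconfluent human umbilical vein endothelial cells, absorbance 560 nm, 48 h after dosing. Activity fitted in both directions against DMSO baseline.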

[14] = target: Nuclear receptor subfamily 1 group I member 2 (Homo sapiens) (UniProt O75469); assay: ATG_PXR_TRANS: Attagene TRANS-FACTORIAL HepG2 Assay for human Pregnane X Receptor (PXR) (AID 2283008; active = hit-call score of the fitted dose curve at least 0.9, where 1 is the maximum)
Outline: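 Transactivation by exogenous PXR–GAL4 fusion measured as reporter transcript induction after 24 h compound treatment of transfected human HepG2 cells. Read-out via RT-PCR and capillary electrophoresis of labelled fragments, fitted upward relative to DMSO.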

[15] = target: Retinoic acid receptor alpha (Homo sapiens) (UniProt P10276); assay: ATG_RARa_TRANS: Attagene TRANS-FACTORIAL HepG2 Assay for human Retinoic Acid Receptor alpha (RARa) (AID 2283005; active = hit-call score of the fitted dose curve at least 0.9, where 1 is the maximum)
Outline: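 HepG2 transiently transfected with multiplex GAL4-UAS reporter units including a human RARa–GAL4 chimera; 24 h compound exposure. Reporter mRNA quantified by RT-PCR, 6-FAM labeling and capillary electrophoresis; gain of signal versus DMSO.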

[16] = target: human Retinoic Acid Receptor gamma (RARg), RARG (gene 5916) (UniProt P13631); assay: ATG_RARg_TRANS: Attagene TRANS-FACTORIAL HepG2 Assay for human Retinoic Acid Receptor gamma (RARg) (AID 2283009; active = hit-call score of the fitted dose curve at least 0.9, where 1 is the maximum)
Outline: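 Transactivation of exogenous RARg-Gal4 fusion measured as reporter transcript induction after 24 h in transfected HepG2 cells. RNA reverse-transcribed, amplified, fluorescently labeled and resolved by capillary electrophoresis; increase relative to DMSO.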

[17] = target: human RAR-related Orphan Receptor gamma (RORg), RORC (gene 6097) (UniProt P51449); assay: ATG_RORg_TRANS: Attagene TRANS-FACTORIAL HepG2 Assay for human RAR-related Orphan Receptor gamma (RORg) (AID 2283011; active = hit-call score of the fitted dose curve at least 0.9, where 1 is the maximum)
Outline: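 Reporter transcripts from a transfected RORg-GAL4 chimera in HepG2 cells were quantified 24 h after dosing by RT-PCR, 6-FAM labelling, HpaI digestion and capillary electrophoresis; increases over DMSO baseline were fitted.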

[18] = target: human Peroxisome Proliferator-activated Receptor alpha (PPARa), PPARA (gene 5465) (UniProt Q07869); assay: ATG_PPARa_TRANS: Attagene TRANS-FACTORIAL HepG2 Assay for human Peroxisome Proliferator-activated Receptor alpha (PPARa) (AID 2283001; active = hit-call score of the fitted dose curve at least 0.9, where 1 is the maximum)
Outline: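 HepG2, transient MRTU transfection, 24 h treatment. RT-PCR → FAM labelling → capillary electrophoresis. Fit vs DMSO, positive direction.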

[19] = target: Peroxisome proliferator-activated receptor gamma (Homo sapiens) (UniProt P37231); assay: ATG_PPARg_TRANS: Attagene TRANS-FACTORIAL HepG2 Assay for human Peroxisome Proliferator-activated Receptor-gamma (PPARg) (AID 2283007; active = hit-call score of the fitted dose curve at least 0.9, where 1 is the maximum)
Outline: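 Transient transfection of HepG2 with GAL4-UAS-driven reporter units; chemical dosing 24 h; total RNA → oligo(dT) RT → PCR with reporter primers → 6-FAM primer extension → HpaI digest 2 h 37 C → capillary electrophoresis. Positive direction vs DMSO.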

Measured: AC50

Chain of human Peroxisome Proliferator-activated Receptor alpha (PPARa), PPARA (gene 5465) (Q07869 whole entry, looked up): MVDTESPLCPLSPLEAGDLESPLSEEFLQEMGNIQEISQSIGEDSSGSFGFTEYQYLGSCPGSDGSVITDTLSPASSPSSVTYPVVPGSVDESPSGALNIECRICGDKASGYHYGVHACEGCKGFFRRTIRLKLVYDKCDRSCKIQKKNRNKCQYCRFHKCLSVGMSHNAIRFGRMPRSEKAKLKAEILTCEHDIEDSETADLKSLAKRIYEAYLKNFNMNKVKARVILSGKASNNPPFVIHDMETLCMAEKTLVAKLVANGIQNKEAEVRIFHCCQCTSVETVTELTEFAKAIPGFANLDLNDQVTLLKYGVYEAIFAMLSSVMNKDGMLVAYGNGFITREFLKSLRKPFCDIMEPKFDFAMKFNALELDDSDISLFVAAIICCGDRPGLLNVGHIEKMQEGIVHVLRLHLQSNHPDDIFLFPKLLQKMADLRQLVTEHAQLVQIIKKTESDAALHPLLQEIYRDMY
Chain of Nuclear receptor subfamily 1 group I member 2 (Homo sapiens) (O75469 whole entry, looked up, the tested form may be a part): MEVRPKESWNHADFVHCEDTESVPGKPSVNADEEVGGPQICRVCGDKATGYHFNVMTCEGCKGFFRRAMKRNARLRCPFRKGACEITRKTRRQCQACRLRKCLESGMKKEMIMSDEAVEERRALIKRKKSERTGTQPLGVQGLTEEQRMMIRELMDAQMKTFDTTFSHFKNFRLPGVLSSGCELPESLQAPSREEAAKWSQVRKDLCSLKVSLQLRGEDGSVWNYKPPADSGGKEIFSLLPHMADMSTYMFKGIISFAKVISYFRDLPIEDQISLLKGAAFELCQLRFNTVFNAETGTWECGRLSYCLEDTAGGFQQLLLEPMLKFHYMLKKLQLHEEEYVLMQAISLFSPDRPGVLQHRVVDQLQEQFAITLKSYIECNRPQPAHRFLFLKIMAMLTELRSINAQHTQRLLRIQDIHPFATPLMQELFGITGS
Chain of Myc proto-oncogene protein (Homo sapiens) (P01106 whole entry, looked up): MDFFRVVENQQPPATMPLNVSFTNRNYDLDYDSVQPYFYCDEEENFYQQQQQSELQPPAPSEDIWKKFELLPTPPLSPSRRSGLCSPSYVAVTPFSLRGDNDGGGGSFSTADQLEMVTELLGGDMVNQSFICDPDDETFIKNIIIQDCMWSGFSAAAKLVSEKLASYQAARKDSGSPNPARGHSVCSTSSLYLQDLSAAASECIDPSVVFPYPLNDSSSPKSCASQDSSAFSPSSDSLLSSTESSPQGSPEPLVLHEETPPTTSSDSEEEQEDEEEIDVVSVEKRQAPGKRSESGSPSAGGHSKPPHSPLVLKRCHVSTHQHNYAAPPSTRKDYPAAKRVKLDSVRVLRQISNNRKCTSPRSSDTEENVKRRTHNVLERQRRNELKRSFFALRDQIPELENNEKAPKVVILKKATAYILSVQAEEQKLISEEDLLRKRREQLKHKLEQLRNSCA
Chain of Cellular tumor antigen p53 (Homo sapiens) (P04637 whole entry, looked up): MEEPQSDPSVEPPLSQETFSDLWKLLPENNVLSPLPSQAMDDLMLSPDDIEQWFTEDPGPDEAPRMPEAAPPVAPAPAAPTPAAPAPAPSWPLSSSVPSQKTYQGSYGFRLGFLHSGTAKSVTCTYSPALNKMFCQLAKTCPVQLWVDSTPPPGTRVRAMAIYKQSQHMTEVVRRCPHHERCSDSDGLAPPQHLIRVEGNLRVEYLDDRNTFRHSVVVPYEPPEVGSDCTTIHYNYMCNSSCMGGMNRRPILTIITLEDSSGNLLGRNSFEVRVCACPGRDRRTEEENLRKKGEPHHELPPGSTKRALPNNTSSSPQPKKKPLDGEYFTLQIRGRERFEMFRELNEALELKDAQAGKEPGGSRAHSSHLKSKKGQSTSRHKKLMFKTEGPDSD
Chain of human Retinoic Acid Receptor gamma (RARg), RARG (gene 5916) (P13631 whole entry, looked up, the tested form may be a part): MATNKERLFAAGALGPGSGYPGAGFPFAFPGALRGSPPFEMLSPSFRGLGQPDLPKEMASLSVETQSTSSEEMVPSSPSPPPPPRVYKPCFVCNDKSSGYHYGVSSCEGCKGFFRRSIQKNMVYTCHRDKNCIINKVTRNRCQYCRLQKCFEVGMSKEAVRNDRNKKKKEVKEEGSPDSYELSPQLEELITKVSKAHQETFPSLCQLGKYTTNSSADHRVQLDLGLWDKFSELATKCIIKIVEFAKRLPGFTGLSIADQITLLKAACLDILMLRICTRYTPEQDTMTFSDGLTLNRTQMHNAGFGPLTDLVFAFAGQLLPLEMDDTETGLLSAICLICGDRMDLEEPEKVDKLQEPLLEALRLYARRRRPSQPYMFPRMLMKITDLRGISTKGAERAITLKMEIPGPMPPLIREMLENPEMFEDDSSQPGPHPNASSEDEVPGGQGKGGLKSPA
Chain of human Peroxisome Proliferator-activated Receptor delta (PPARd), PPARD (gene 5467) (Q03181 whole entry, looked up, the tested form may be a part): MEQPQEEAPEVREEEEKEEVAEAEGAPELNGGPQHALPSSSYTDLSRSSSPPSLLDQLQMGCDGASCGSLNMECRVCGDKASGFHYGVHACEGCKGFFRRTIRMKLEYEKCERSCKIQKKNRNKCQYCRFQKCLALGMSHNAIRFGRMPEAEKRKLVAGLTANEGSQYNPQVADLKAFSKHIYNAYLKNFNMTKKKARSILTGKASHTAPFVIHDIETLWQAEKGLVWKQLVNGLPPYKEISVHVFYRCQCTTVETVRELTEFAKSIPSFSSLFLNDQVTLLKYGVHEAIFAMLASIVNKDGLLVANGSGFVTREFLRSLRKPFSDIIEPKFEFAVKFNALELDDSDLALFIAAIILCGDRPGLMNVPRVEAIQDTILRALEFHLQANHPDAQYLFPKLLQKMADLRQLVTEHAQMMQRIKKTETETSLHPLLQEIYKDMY
Chain of human RAR-related Orphan Receptor gamma (RORg), RORC (gene 6097) (P51449 whole entry, looked up, the tested form may be a part): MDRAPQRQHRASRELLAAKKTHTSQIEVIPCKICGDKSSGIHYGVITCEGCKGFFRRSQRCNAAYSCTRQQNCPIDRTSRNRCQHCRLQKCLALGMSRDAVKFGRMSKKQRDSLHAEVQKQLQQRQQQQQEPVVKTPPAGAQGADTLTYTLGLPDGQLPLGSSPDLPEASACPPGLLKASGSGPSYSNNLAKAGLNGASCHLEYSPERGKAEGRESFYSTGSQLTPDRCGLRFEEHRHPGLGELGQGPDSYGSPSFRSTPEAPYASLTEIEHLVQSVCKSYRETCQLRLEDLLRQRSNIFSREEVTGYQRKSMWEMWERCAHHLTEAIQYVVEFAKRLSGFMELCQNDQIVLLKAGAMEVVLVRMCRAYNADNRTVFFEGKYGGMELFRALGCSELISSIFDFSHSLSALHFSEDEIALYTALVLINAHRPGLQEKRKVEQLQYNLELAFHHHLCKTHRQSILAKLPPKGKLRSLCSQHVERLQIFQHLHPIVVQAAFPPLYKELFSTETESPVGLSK
Chain of Retinoic acid receptor alpha (Homo sapiens) (P10276 whole entry, looked up, the tested form may be a part): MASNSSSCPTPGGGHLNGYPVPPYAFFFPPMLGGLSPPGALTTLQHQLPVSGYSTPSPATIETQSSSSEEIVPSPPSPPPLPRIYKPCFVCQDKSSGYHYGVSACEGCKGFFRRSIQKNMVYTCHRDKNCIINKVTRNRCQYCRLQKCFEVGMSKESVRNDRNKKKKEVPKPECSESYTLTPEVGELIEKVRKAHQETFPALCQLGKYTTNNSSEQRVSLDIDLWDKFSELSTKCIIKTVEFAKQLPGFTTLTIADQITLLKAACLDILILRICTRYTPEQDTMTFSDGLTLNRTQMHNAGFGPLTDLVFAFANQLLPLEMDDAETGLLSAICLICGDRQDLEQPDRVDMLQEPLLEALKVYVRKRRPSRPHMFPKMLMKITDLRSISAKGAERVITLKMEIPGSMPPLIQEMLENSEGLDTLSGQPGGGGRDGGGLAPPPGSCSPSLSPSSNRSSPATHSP
Chain of Peroxisome proliferator-activated receptor gamma (Homo sapiens) (P37231 whole entry, looked up, the tested form may be a part): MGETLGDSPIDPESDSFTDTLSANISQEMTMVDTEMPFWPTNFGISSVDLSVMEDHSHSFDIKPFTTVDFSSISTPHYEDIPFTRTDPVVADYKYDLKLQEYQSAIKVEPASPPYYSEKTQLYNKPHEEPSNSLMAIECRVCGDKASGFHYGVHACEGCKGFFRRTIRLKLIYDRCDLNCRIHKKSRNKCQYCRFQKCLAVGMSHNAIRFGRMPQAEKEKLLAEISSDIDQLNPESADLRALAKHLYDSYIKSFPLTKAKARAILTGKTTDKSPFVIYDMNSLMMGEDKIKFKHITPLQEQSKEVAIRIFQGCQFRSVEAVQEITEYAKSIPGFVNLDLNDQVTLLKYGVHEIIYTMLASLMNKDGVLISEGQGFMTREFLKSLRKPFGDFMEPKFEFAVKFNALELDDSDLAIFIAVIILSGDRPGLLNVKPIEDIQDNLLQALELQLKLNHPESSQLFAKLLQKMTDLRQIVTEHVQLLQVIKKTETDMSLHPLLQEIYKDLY

O=C(CCCCCCCCc1cccnc1)N1CCC(C=C(c2ccccc2)c2ccccc2)CC1
inactive: [1] | [3] | [11]
active: [2] 8.5 µM | [4] 4.68 µM | [5] 8.91 µM | [6] 19.3 µM | [7] 8.68 µM | [8] 7.01 µM | [9] 14.3 µM | [10] 9.64 µM | [12] 15.4 µM | [13] 5.66 µM | [14] 1.08 µM

CCCCC(CC)COC(=O)c1ccc(C(=O)OCC(CC)CCCC)cc1 (configuration not stated)
not listed: [3] | [11] | [14] | [18] | [19]
inactive: all other assays above

Oc1ccc2c(c1)-c1ccccc1C2
active: [1] 37.9 µM | [2] 63.1 µM | [4] 2.77 µM | [5] 32.6 µM | [7] 0.791 µM | [8] 14.4 µM | [10] 23.3 µM | [13] 15.4 µM
inactive: [6] | [9] | [18] | [11] | [12] | [14] | [16]

CC/C(=C\C(=N/O)C(N)=O)C(C)[N+](=O)[O-] (configuration not stated)
active: [4] 38.7 µM | [9] 20 µM | [19] 28.1 µM
not listed: [3] | [11] | [15] | [16]
inactive: all other assays above

CC(C)=CCC/C(C)=C\CO
active: [4] 100 µM | [14] 8.73 µM
not listed: [3] | [11] | [15] | [16] | [17] | [19]
inactive: all other assays above

CCCC(=O)OCC
not listed: [3] | [11] | [14] | [15] | [16] | [17] | [18] | [19]
inactive: all other assays above

CC(=O)OC[C@H]1O[C@@](COC(C)=O)(O[C@H]2O[C@H](COC(C)=O)[C@@H](OC(C)=O)[C@H](OC(C)=O)[C@H]2OC(C)=O)[C@@H](OC(C)=O)[C@@H]1OC(C)=O
not listed: [3] | [11] | [15] | [16] | [17] | [19]
inactive: all other assays above

Cn1c(=O)c2c(ncn2C)n(C)c1=O
not listed: [3] | [11] | [15] | [16] | [17] | [18] | [19]
inactive: all other assays above
